Screens as filed in PubChem BioAssay.
Only some compounds are listed: those with a hit (about 19% of all), similar ones and a draw of the others.
Pf growth 48h: inhibits P. falciparum growth in the first generation, 48 h | P. falciparum luciferase growth in erythrocytes, 48 h | Potency, µM (highest dose often 28.7 µM), without a hit: at the top dose activity change, negative = inhibition, usual class: inhibitors | 5.9% of 310,000 active | AID 504832; further: potency means the concentration at half of the fitted maximal effect; on the % scale 0 is the no-effect control and ±100 the full control effect
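Growth was read as firefly luciferase luminescence after a 48 h, 37 C, 5% CO2 exposure of compounds to reporter-bearing P. falciparum cultures (0.1% parasitemia, 2% hematocrit final) in Albumax-supplemented RPMI 1640.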
Shiga toxin inh: inhibitors of Shiga toxin in Vero cells | 9.2% of 290,000 active | inhibition, % at 38.7 µM | Vero cells, Shiga toxin protein synthesis inhibition reporter; in the data active means inhibition mostly above about 28%, no sharp cut-off; inactive means mostly below about 43%; further: 0% is about no effect
Pf growth 96h: P. falciparum growth inhibition at 96 hour, primary screen for plastid delayed-death inhibitors. Potency, µM (highest dose often 28.7 µM), for the others: at the top dose activity change, negative = inhibition, actives largely listed as inhibitors. P. falciparum luciferase reporter growth, 96 h. 6.9% of 320,000 active; further: potency means the concentration at half of the fitted maximal effect; on the % scale 0 is the no-effect control and ±100 the full control effect
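Erythrocytes infected with luciferase-expressing P. falciparum were dispensed at 2% hematocrit and 0.05% parasitemia (final), then incubated with compounds 96 hours at 37 C in 5% CO2. Luminescence after detection reagent addition reported growth.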
Cycloheximide cs: counter-screen hit for Shiga toxin inhibitors, cycloheximide | cell reporter, cycloheximide protein synthesis inhibition counterscreen | max response, % | 12% of 300,000 active; in the data active means max response mostly above about 13%, no sharp cut-off; inactive means mostly below about 14%; further: read at 38.3 µM for the half of the compounds with a filed dose; 0% is about no effect
Marburg entry inh: inhibitors of Marburg virus binding or cell entry | Marburg virus pseudotyped entry inhibition, cell reporter | Potency, µM (highest dose often 37.8 µM), inactives show top-dose activity change, negative = inhibition, actives largely listed as inhibitors | 1.8% of 300,000 active; calls by dose curve; tested in HEK293 cells; further: potency means the concentration at half of the fitted maximal effect; on the % scale 0 is the no-effect control and ±100 the full control effect
LASV entry inh: blocks Lassa virus binding to or entry into cells; Lassa virus pseudotype entry inhibition, cell reporter; Potency, µM (doses to about 37.9 µM), without a hit: top-dose activity change, negative = inhibition, most hits filed as inhibitors; 1.2% of 300,000 active; AID 540256; calls by dose curve; tested in HEK293 cells; further: potency means the concentration at half of the fitted maximal effect; on the % scale 0 is the no-effect control and ±100 the full control effect; nearly all actives have a fitted effect of over 50% in size
The depositor's hits bear a star; ? = inconclusive; nt = no result given; [ ] = another dose, or the depositor's remark. Unless noted, the call rests on the fitted dose curve; in most records, active means well fitted inhibition curve with a large enough effect; inconclusive means small, poorly fitted or top-dose-only effect, or another doubt; inactive means no such curve, though single readings can be large or run the other way.

SMILES | Pf growth 48h | Shiga toxin inh | Pf growth 96h | Cycloheximide cs | Marburg entry inh | LASV entry inh
CCOC(=O)CSc1nc(C)cc(C)c1C#N | 19% | -12 | nt | -1 | 8% | 6%
O=C(N/N=C/c1cc([N+](=O)[O-])ccc1Cl)c1cc(-c2ccccc2)nc2ccccc12 | ? | -11 | ? | 1 | nt | nt
O=C(CSCc1ccc(F)cc1)NC1CCCC1 | 29% | 37* | ? | 26* | 10% | 22%
Cc1cc(OCC(=O)c2ccc(F)cc2)ccc1N1C(=O)CCC1=O | 2% | -2 | 9.3µM* | -1 | ? | -13%
COc1cccc(C(=O)Nc2ccc(Oc3cccc(C(F)(F)F)c3)nc2)c1 | 9.3µM* | -4 | ? | 1 | 8.9µM* | ?
N#Cc1c(NC(=O)c2ccc(Br)o2)n(-c2ccccc2)c2nc3ccccc3nc12 | 17% | 5 | 11% | -1 | -6% | nt
COc1ccc(C(c2c(O)nc(SC)n(C)c2=O)c2c(O)nc(SC)n(C)c2=O)cc1O | -14% | -6 | 23% | 5 | 2% | 2%
CCN(CC)S(=O)(=O)c1cccc(C(=O)N2CCCc3ccccc32)c1 | -12% | 38* | -30% | 21* | nt | nt
CC(C)CC(COCc1ccc(Cl)cc1)N1CCN(C(=O)c2cccc(C(F)(F)F)c2)CCC1=O (stereo unspecified) | ? | -9 | ? | -3 | -22% | ?
C#CCOCCOCCOCCNc1nc(N2CCN(C(=O)CCCCCCCCCCNC(=O)[C@H]([C@@H](C)CC)n3cc(CCCCCN)nn3)CC2)nc(N2CCN(C(=O)CCCCCCCCCCNC(=O)[C@@H]([C@H](C)O)n3cc(C)nn3)CC2)n1 | 0.47µM* | nt | 0.37µM* | nt | nt | nt
NC(=O)c1sc(-n2cnc3ccccc32)cc1OCc1ccccc1Br | nt | nt | nt | nt | nt | 8.9µM*
CCOc1ccc(NC(=S)NC(=O)c2ccco2)cc1 | 52% | 85* | 111% | 62* | nt | nt
COC(=O)C1=C(c2ccc(F)cc2F)C[C@@H]2CC[C@H]1N2C(=O)NCCOc1ccc(OC)cc1 | 10µM* | nt | -29% | nt | nt | nt
CCCc1nc2c(c(=O)c3ccccc3n2C)c(=O)n1-c1ccc(F)cc1 | ? | 15 | ? | -2 | -5% | 4%
CCOC(=O)c1sc(NC(=O)CSc2nnc(C(C)C)n2CC)nc1C | -13% | -9 | 1% | -2 | 4% | -20%
Cc1cc(OCC(=O)Nc2ccccc2N2CCCC2)ccc1C(C)C | ? | nt | ? | nt | -3% | -20%
CCc1nc2ccccc2n1CCc1ccccc1 | ? | -2 | 54% | -2 | 13%[46.1 µM] | 4%
COc1ccc(CNC(=O)N2CCc3ccccc3C2)cc1 | 44% | 58* | 34% | 16* | ? | ?
O=C(O)c1ccc(N/N=C/c2ccc(-c3ccc(Br)cc3)o2)cc1 | 33% | 39* | 15% | 27* | ? | ?
C/C(=N/NC(=O)c1ccc2c(c1)OCCO2)c1ccc([N+](=O)[O-])cc1 | 32% | 21* | 43% | 15* | 11%[46.1 µM] | ?
c1cc2c3c(cccc3c1)NC1(CCCCC1)N2 | nt | 1 | ? | -2 | 0% | 1%
Cc1ccc(C)c(NC(=O)CCN2C(=O)c3ccccc3Sc3ncccc32)c1 | nt | nt | nt | nt | nt | 13%[46.1 µM]
O=C(Nc1nccc(-c2cccs2)n1)c1cccs1 | 36% | 67* | 28% | 31* | -6% | -12%
COc1ccc(CC(=O)NCC2COc3ccccc3O2)cc1 (stereo unspecified) | 6% | 17 | ? | 9 | nt | nt
CN1/C(=C/C(=S)NC(=O)C2CCC2)C(C)(C)c2ccccc21 | -2% | 6 | ? | 4 | 26% | -18%
SMILES | Pf growth 48h | Shiga toxin inh | Pf growth 96h | Cycloheximide cs | Marburg entry inh | LASV entry inh
CCN(Cc1nc2ccccc2c(=O)[nH]1)C(=O)c1ccc(C)c(NC(=O)c2ccco2)c1 | -29% | nt | 13µM* | nt | nt | nt
COc1ccc(NC(=O)C2Cc3ccccc3CN2S(=O)(=O)c2ccccc2)cc1OC (stereo unspecified) | nt | nt | nt | nt | nt | -1%[46.1 µM]
O=C(Cn1cc(C(F)(F)F)ccc1=O)N/N=C/c1ccc(F)cc1 | 17% | -8 | 8% | 5 | 7%[46.1 µM] | 1%
CCN(CC)S(=O)(=O)c1ccc(NC(=O)c2ccc(OCC3CCCO3)cc2)cc1 (stereo unspecified) | 9.3µM* | nt | 9.3µM* | nt | nt | nt
CCCCOc1ccccc1C1NC(=O)NC(C)=C1C(=O)OCCOCC (stereo unspecified) | 0% | -15 | ? | 1 | -18% | 1%
COc1cccc(NC(=S)NCc2cccnc2)c1 | 4% | 18 | ? | -3 | 4% | 23%
Cn1c(CCNC(=O)c2ccco2)nc2cc(NC(=O)c3ccco3)ccc21 | 77% | 49* | 46% | 23* | 14% | ?
CCCc1nc2cc(CC(=O)OC)ccc2o1 | 12% | 17 | 50% | 22* | 6% | ?
CC(=O)Nc1ccc(NC2=C/C(=N/S(=O)(=O)c3cccs3)c3ccccc3C2=O)cc1 | 0.15µM* | 5 | 104% | 17 | 5µM* | ?
CCCOc1ccc(-c2nc(C#N)c(N3CCN(CC)CC3)o2)cc1 | ? | -2 | 10µM* | -1 | 3% | 5%
CC(Oc1ccccc1F)c1nnc(SCC(=O)c2c(N)n(C3CC3)c(=O)[nH]c2=O)o1 (stereo unspecified) | -27% | nt | 5% | nt | nt | nt
CC(C)(C)OC(=O)N1CCN(C(=O)c2cccnc2Cl)CC1 | 6% | -7 | 0% | -3 | 11% | 2%
Cc1ccc(-n2c(=O)[nH]cc(C(=O)N3CCc4ccccc43)c2=O)cc1 | 19% | -18 | ? | -3 | 0% | -6%
CC1CCCC(C)N1CCCNC(=O)c1ccc2nc(N3CCOCC3)sc2c1 (stereo unspecified) | -12% | 3 | 79% | 4 | nt | nt
O=C(CSc1nnc(CNc2ccc(Cl)cc2)n1Cc1ccccc1)NCc1ccco1 | -11% | 19 | ? | 14* | -8% | -5%
O=C(Nc1ccc(C(F)(F)F)cc1)C1CCC(CNS(=O)(=O)c2cccc3nsnc23)CC1 (stereo unspecified) | nt | nt | nt | nt | ? | 6%[46.1 µM]
CC12CCC(C/C1=N\OC(=O)c1ccc(F)cc1)C2(C)C (stereo unspecified) | -22% | 2 | -24% | -2 | 0% | 1%
O=C(CCOc1ccccc1)Nc1ccnn1C1CCN(C(=O)CCC(F)(F)F)CC1 | ? | 25 | 12µM* | 23* | nt | nt
COCc1cc(=O)[nH]c(N2CCN(C(=O)c3ccco3)CC2)n1 | 36% | -8 | 12% | 1 | nt | nt
C=CCNC(=O)NC(=O)Cn1c(=O)c2c(ncn2CC)n(Cc2ccccc2)c1=O | ? | 3 | -9% | 8 | -5%[46.1 µM] | -8%[46.1 µM]
Cc1cccc(NC(=O)CN2C(=S)NC(C)(C)CC2C)c1C (stereo unspecified) | 1% | -7 | ? | 4 | 7% | 3%
CCN(Cc1ccccc1)S(=O)(=O)c1ccc(C(=O)N(CCCN(C)C)c2nc3cc4c(cc3s2)OCO4)cc1 | ? | -5 | ? | -1 | ? | ?
